# Screening results as filed in PubChem.
# Rows were chosen to be rich in hits. Some 1.7% of all compounds tested hit in one or more screens of this group.
# LYPLA2 inh = LYPLA2 inhibitors, primary screen, counter-screen for PME1 inhibitor project, biochemical, fluorescence polarization, FP-Rh probe ABPP. inhibition, % at 5.9 µM. recombinant LYPLA2. actives 0.38% (n = 320,000). Acyl-protein thioesterase 2 (Homo sapiens), O95372;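 active means inhibition above the screen-wide mean plus 3 SD, limit set per campaign, cut at about 26% in these data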
# Target sequence (O95372 whole entry, looked up): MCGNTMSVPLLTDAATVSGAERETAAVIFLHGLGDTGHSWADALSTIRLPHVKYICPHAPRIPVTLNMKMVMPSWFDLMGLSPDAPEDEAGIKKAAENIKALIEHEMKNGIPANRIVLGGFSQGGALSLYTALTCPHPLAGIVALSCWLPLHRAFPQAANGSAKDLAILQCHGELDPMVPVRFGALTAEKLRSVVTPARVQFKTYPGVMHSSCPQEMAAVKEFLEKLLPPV
# Fam108B counter = mouse Fam108B serine hydrolase inhibitors, primary screen, counter-screen for RBBP9 inhibitor project, biochemical, fluorescence polarization; recombinant Fam108B, FP-Rh probe fluorescence polarization; inhibition, % at 9.51 µM; actives 0.33% (n = 300,000); AID 1947, 2009;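 active means inhibition above the screen mean inhibition plus 3 SD, computed separately per campaign, cut at about 18% in these data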;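 further: inhibitors lower polarization as less probe binds the enzyme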
# PAD4 inh = human PAD4 inhibitors, primary screen, biochemical, fluorescence polarization, 1536-well format | actives 0.41% (n = 330,000) | recombinant PAD4, RCA probe fluorescence polarization | inhibition, % at 6.36 µM | Protein-arginine deiminase type-4 (Homo sapiens), Q9UM07;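 active means percent inhibition above a cutoff equal to the mean of all tested compounds plus 3 SD, cut at about 15% in these data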
# PME-1 primary = PME-1 inhibitors via competitive probe labeling, primary screen, biochemical, fluorescence polarization, FP-Rh probe, HTS; recombinant PME-1; inhibition, % at 5.9 µM; actives 0.53% (n = 320,000); AID 2130, 2009;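 active means inhibition above the campaign mean of all compounds plus 3 SD, cut at about 26% in these data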;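 further: competitive labeling of PME-1 active site by serine hydrolase directed probe; inhibitors block probe labeling so polarization falls and inhibition rises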
# LYPLA1 counter = LYPLA1 inhibitors, primary screen, counter-screen for PME1 inhibitor project, biochemical, fluorescence polarization, FP-Rh probe ABPP | recombinant LYPLA1 | inhibition, % at 5.9 µM | actives 0.16% (n = 320,000) | AID 2174, 2009;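 active means inhibition above the mean of all tested compounds plus 3 SD, set per campaign, cut at about 14% in these data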;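 further: inhibitors block serine hydrolase probe labeling of LYPLA1 so polarization falls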
# GSTO1 counter = inhibitors of recombinant GSTO1, primary screen, counter-screen for RBBP9 inhibitor project, biochemical, fluorescence polarization. activity-based probe fluorescence polarization. inhibition, % at 5.96 µM. actives 1.1% (n = 300,000);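 active means inhibition above the campaign mean inhibition plus 3 SD, cut at about 35% in these data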
# Target sequence (P78417 whole entry, looked up): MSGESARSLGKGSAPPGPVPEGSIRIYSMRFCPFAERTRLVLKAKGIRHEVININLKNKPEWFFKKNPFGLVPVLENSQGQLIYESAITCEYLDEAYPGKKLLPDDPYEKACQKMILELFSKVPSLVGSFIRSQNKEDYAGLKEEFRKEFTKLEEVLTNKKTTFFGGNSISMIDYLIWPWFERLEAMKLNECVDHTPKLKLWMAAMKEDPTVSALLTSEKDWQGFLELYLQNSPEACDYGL
# A number is an active result; n = inactive; x = not tested or not shown.
SMILES,LYPLA2 inh,Fam108B counter,PAD4 inh,PME-1 primary,LYPLA1 counter,GSTO1 counter
O=C(/C=C/c1ccc(O)c(O)c1)OC(Cc1ccc(O)c(O)c1)C(=O)O (centres undefined),n,n,n,n,n,55
COc1ccc(CCNC(=O)CSc2nc3[nH]ncc3c(=O)[nH]2)cc1OC,n,n,n,n,n,n
O=C(CSc1nnc(SCc2ccccc2Cl)s1)N/N=C/c1c[nH]c2ccccc12,n,n,n,36,n,n
COc1ccc(S(=O)(=O)N(C)C)cc1NC(=O)Cc1c[nH]c2ccccc12,n,n,n,78,n,n
COc1ccc(C(c2c(C)n(C)n(-c3ccccc3)c2=O)c2c(C)n(C)n(-c3ccccc3)c2=O)cc1OC,n,n,n,n,n,n
N#C/C(=C\c1ccc(N2CCOCC2)o1)c1nc2ccccc2[nH]1,n,n,n,n,n,n
CN(C)C(=O)c1c(C(F)(F)F)nn(C)c1Cl,n,n,n,n,n,n
COc1ccc(CN2CCC(Oc3cc(C(=O)NC4CC4)ccc3OC)CC2)c(O)c1,n,n,n,n,n,n
CC1CCCC(C)N1/N=C/c1ccc(O)c(O)c1 (centres undefined),n,n,n,n,n,36
O=c1onc(-c2ccc(Cl)cc2Cl)n1-c1cccnc1,n,n,n,n,n,n
COc1ccc(-c2cc(-c3ccc(C)cc3)n[nH]2)c(O)c1,n,n,n,47.3,n,n
O=C1c2sc3nc4n(c(=O)c3c2CCC1Br)CCCCC4 (centres undefined),n,n,n,n,n,55
N#C/C(=C/c1ccc(N2CCOCC2)o1)c1ccc(Cl)cc1,n,21,n,n,n,n
Cc1ccc(NCC(O)C(O)C(O)CO)c(N=Nc2ccccc2)c1C (centres undefined),n,n,n,52,n,n
COC(=O)N/N=C/c1cc(N=Nc2ccccc2)ccc1O,n,n,n,n,n,n
Nc1ncc(Br)cc1S(=O)(=O)Nc1cc(C(F)(F)F)cc(C(F)(F)F)c1,n,n,n,n,n,n
COc1cccc(CNC(=O)CCCc2cn(C)c3ccccc23)c1,n,n,n,134,n,n
O=C(NCCc1nc2ccccc2[nH]1)/C(=C/c1ccco1)NC(=O)c1ccc(Br)o1,n,n,n,n,n,n
CC/C(=N/Nc1ccc(Cl)cc1)c1cnnc(SC)n1,n,n,n,n,n,50
N#Cc1c(N)sc(=S)c2c1CCN(Cc1ccccc1)C2,27,27,54,32,18,51
O=C(CSc1nc2ccccc2o1)NC1CCS(=O)(=O)C1 (centres undefined),x,x,n,x,x,x
CCn1c(NCc2ccccc2Cl)nc2ccccc21,n,n,n,n,n,36
Cc1cccc(/C=C/C(=O)c2cc(Br)ccc(=O)c2O)c1,n,n,n,n,n,35.0
CC1(C)CC2(CC(c3ccccc3F)c3ccc(O)c(O)c3O2)NC(=S)N1 (centres undefined),n,n,n,n,n,44
COc1ccc(-c2cc(C(F)(F)F)c(C#N)c(SCC(=O)O)n2)cc1OC,n,n,n,n,n,n
SMILES,LYPLA2 inh,Fam108B counter,PAD4 inh,PME-1 primary,LYPLA1 counter,GSTO1 counter
Cc1[nH]n(-c2ccccc2)c(=O)c1C(C[N+](=O)[O-])c1ccc(F)cc1 (centres undefined),n,n,n,n,n,58.9
COc1ccc(N2CCN(C3CCCN(C(=O)CSC)C3)CC2)cc1 (centres undefined),n,n,n,n,n,n
O=C1NCCCC2c3cc(O)c4ccccc4c3OC12N1CCCCC1 (centres undefined),n,n,34,n,n,81
COc1ccc(/C=C2\CN(Cc3ccccc3)C/C(=C\c3ccc(OC)c(O)c3)C2=O)cc1O,n,n,n,27,n,n
N#CC1=C2N=C(N)c3ccccc3N2C2=C(C(=O)CCC2)C1c1ccc(Cl)cc1 (centres undefined),n,n,n,n,n,n
CC(=O)Nc1ccccc1C(=O)C(=O)Nc1ccccc1,n,n,n,n,n,n
CC(C)OC(=O)c1sc2nc(-c3ccccc3)ccc2c1N,n,n,n,n,n,n
Cc1cc(C)c(NC(=O)CSc2nc3ncc(Br)cc3[nH]2)c(Cl)c1,n,n,n,n,n,n
COc1cccc(/C=N/Nc2ncnc3c2[nH]c2ccc(C)cc23)c1OC,n,n,n,n,n,37.0
O=C(CSc1nnc(Cc2cccs2)n1-c1ccc(Cl)cc1)NCc1ccc2c(c1)OCO2,n,n,n,n,n,n
CCc1nc(N2CCN(C(C)=O)CC2)c2c3c(sc2n1)CC(C(C)(C)C)CC3 (centres undefined),n,n,n,n,n,n
Cc1cc(C)c(NC(=O)COC(=O)c2cccc3c2C(=O)c2ccccc2C3=O)c(C)c1,n,n,n,46,n,n
O=C(Nc1ccccc1Br)C(=O)N1CCCC1,n,n,n,n,n,n
c1coc(CSSCc2ccco2)c1,n,x,n,n,n,x
COc1ccc2nc(N3CCC(O)CC3)c(C#N)cc2c1,n,n,n,n,n,36.2
O=C1CCC([N+](=O)[O-])C(c2ccc(C(F)(F)F)cc2)N1 (centres undefined),n,n,n,n,n,n
Oc1c(Cl)cc(Cl)cc1C=Nc1ccc(N2CCOCC2)cc1,n,n,n,n,n,n
O=[N+]([O-])CC(=Nc1ccc(Cl)cc1)N/N=C\c1oc(O)c2ccccc12,n,n,n,52,n,n
CN(Cc1ccccc1)C(=O)CC(=O)N(C)Cc1ccccc1,n,n,n,n,n,n
CC(=O)c1ccc(S(=O)(=O)Oc2ccc(-c3ccc(C(=O)O)cc3)cc2)cc1,n,n,n,n,n,n
CCOc1ncccc1C(=O)N1CCN(c2cc(Cl)ccc2C)CC1,28,n,n,n,n,n
COc1ccc(CNC(=O)CSc2nc3[nH]ncc3c(=O)n2-c2ccccc2Br)cc1,n,n,n,n,n,42
C/C(=N/Nc1ccnc2cc(Cl)ccc12)c1ccc(N)cc1,n,n,n,35.8,n,n
COc1cc2[nH]c(C(=O)NN)c(N)c2cc1OC,n,n,n,n,n,39
Cc1ccc(S(=O)(=O)Oc2cccc(/C=N/Nc3ccc(C(=O)O)cc3)c2)cc1,n,n,n,31,n,n
O=C(Nc1cccc(S(=O)(=O)NC2=NCCC2)c1)c1cc(-c2ccco2)nc2ccccc12,n,n,n,n,n,60
CC(=O)Nc1nonc1NC(C)=O,n,n,n,n,n,n
